According to PubChem BioAssay (NCATS):
Results filed as inconclusive are left out. Active and inactive are the calls of the source. Unless noted, calls come from the whole dose curve.

What was measured:
[1] = qHTS for Inhibitors of the Functional Ribonucleoprotein Complex (vRNP) of Lassa (LASV) Arenavirus: LASV Primary Screen - GLuc reporter signal (AID 1347082; calls by dose curve; tested in HEK293 reporter line; note: nearly all actives have a fitted effect of over 60% in size)
[2] = qHTS for Inhibitors of the Functional Ribonucleoprotein Complex (vRNP) of Lassa (LASV) Arenavirus: Viability assay - alamar blue signal for LASV Primary Screen (AID 1347083; calls by dose curve; tested in HEK293 reporter line; note: nearly all actives have a fitted effect of over 80% in size)
[3] = qHTS for Inhibitors of the Functional Ribonucleoprotein Complex (vRNP) of Lymphocytic Choriomeningitis Arenaviruses (LCMV): Viability assay - alamar blue signal for LCMV Primary Screen (AID 1347085; calls by dose curve; tested in HEK293 reporter line; note: nearly all actives have a fitted effect of over 80% in size)
[4] = molecular target: Nucleoprotein (Lymphocytic choriomeningitis virus (strain Armstrong)) (UniProt P09992); test: qHTS for Inhibitors of the Functional Ribonucleoprotein Complex (vRNP) of Lymphocytic Choriomeningitis Arenaviruses (LCMV): LCMV Primary Screen - GLuc reporter signal (AID 1347086); note: nearly all actives have a fitted effect of over 70% in size
Chain of Nucleoprotein (Lymphocytic choriomeningitis virus (strain Armstrong)) (P09992 whole entry, looked up): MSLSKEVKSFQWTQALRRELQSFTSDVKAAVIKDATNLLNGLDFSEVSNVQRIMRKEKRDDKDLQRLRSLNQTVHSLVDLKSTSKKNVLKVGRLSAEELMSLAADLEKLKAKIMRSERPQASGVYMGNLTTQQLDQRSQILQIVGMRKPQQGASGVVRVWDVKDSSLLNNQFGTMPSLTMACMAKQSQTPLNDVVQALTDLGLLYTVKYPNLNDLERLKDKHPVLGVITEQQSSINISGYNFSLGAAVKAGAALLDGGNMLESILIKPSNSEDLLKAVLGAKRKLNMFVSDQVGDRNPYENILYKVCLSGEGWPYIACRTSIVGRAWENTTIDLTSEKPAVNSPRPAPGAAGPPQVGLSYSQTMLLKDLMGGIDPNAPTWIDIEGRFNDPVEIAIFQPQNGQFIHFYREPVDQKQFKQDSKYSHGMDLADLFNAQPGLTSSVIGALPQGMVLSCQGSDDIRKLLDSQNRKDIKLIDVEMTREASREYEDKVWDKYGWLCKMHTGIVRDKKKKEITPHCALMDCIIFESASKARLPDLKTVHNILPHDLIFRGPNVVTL
% is set by controls: 0 for no effect and ±100 for the full control effect.
Note: series mostly up to about 57 µM.

CN(C(=O)CCCOc1ccc2[nH]c(=O)ccc2c1)C1CCCCC1
inactive: Potency [1] | Potency [2] | Potency [3] | Potency [4]

O=c1[nH]c(=O)c2[nH]c(=O)[nH]c2[nH]1
inactive: activity change, negative = inhibition [1] -5.36% [at 11.5 µM] | activity change, negative = reduced viability [2] 13.2% [at 11.5 µM] | activity change, negative = lower viability [3] -14.6% [at 11.5 µM] | activity change, negative = inhibition [4] 20.2% [at 11.5 µM]

C/C=C(/C(=C/C)c1ccc(O)cc1)c1ccc(O)cc1
inactive: Potency [1] | Potency [2] | Potency [3] | Potency [4]

O=C(O)CP(=O)(O)O
inactive: Potency [1] | Potency [2] | Potency [3] | Potency [4]

O=c1[nH]c2cc(C(F)(F)F)c(N3CCOCC3)cc2n(CP(=O)(O)O)c1=O
inactive: Potency [1] | Potency [2] | Potency [3] | Potency [4]

COC(=O)C1=C(C)NC(C)=C(C(=O)O[C@@H]2CCCN(Cc3ccccc3)C2)[C@@H]1c1cccc([N+](=O)[O-])c1
inactive: Potency [1] | Potency [2] | Potency [3] | Potency [4]

CCN(CC)CCOC(=O)C(c1ccccc1)c1ccccc1
inactive: Potency [1] | Potency [2] | Potency [3] | Potency [4]

CCCc1cc(C(N)=S)ccn1
inactive: Potency [1] | Potency [2] | Potency [3] | Potency [4]

O=C(O)CN(CCOCCOCCN(CC(=O)O)CC(=O)O)CC(=O)O
inactive: Potency [1] | Potency [2] | Potency [3] | Potency [4]

CC1=C(CC(=O)O)c2cc(F)ccc2/C1=C\c1ccc(S(C)(=O)=O)cc1
inactive: Potency [1] | Potency [2] | Potency [3] | Potency [4]

CC[N+]1(CC)CCC(=C(c2ccccc2)c2ccccc2)C1C (stereo not given)
inactive: Potency [1] | Potency [2] | Potency [3] | Potency [4]

C[N+](C)(C)CCCCCCCCCC[N+](C)(C)C
inactive: Potency [1] | Potency [2] | Potency [3] | Potency [4]

CC(=O)OC[C@H]1O[C@@](COC(C)=O)(O[C@H]2O[C@H](COC(C)=O)[C@@H](OC(C)=O)[C@H](OC(C)=O)[C@H]2OC(C)=O)[C@@H](OC(C)=O)[C@@H]1OC(C)=O
inactive: Potency [1] | Potency [2] | Potency [3] | Potency [4]

CC(C)C[C@@H](N)C(=O)O
inactive: Potency [1] | Potency [2] | Potency [3] | Potency [4]

C[C@H]1C[C@H]2[C@@H]3CCC4=CC(=O)C=C[C@]4(C)[C@@]3(Cl)[C@@H](O)C[C@]2(C)[C@@]1(O)C(=O)CO
inactive: Potency [1] | Potency [2] | Potency [3] | Potency [4]

CCCOC(C(=O)OC1CCN(C)CC1)(c1ccccc1)c1ccccc1
inactive: Potency [1] | Potency [2] | Potency [3] | Potency [4]

c1ccc(OCc2ccc(CCCN3CCOCC3)cc2)cc1
inactive: Potency [1] | Potency [2] | Potency [3] | Potency [4]

OCC(O)CS (stereo not given)
inactive: Potency [1] | Potency [2] | Potency [3] | Potency [4]

CCOC(=O)[C@H](CCc1ccccc1)N[C@H]1CCc2ccccc2N(CC(=O)O)C1=O
inactive: Potency [1] | Potency [2] | Potency [3] | Potency [4]

CN1CCCN=C1/C=C/c1cccs1
inactive: Potency [1] | Potency [2] | Potency [3] | Potency [4]

OC(CCN1CCCCC1)(c1ccccc1)c1ccccc1
inactive: Potency [1] | Potency [2] | Potency [3] | Potency [4]

Cc1cc(O)c(C)c(C)c1O
inactive: Potency [1] | Potency [2] | Potency [3] | Potency [4]

COc1ccccc1N1CCN(CC(O)COc2cccc3ccccc23)CC1 (stereo not given)
inactive: Potency [1] | Potency [2] | Potency [3] | Potency [4]

CCc1cccc(N(C)C(N)=Nc2cccc3ccccc23)c1
inactive: Potency [1] | Potency [2] | Potency [3] | Potency [4]

CCc1cc2cc(OC)c(OC)cc2c(Cc2ccccc2)n1
inactive: Potency [1] | Potency [2] | Potency [3] | Potency [4]

CCN(CC)CCN
inactive: Potency [1] | Potency [2] | Potency [3] | Potency [4]

CCN1C(=O)c2ccccc2C1Nc1ccc(OCCN2CCCCC2)cc1 (stereo not given)
inactive: Potency [1] | Potency [2] | Potency [3] | Potency [4]

NS(=O)(=O)c1cc(C(=O)O)c(NCc2ccco2)cc1Cl
inactive: Potency [1] | Potency [2] | Potency [3] | Potency [4]

C[C@]12CCC(=O)C=C1C=C[C@@H]1[C@@H]2CC[C@@]2(C)[C@H]1CC[C@@]21CCC(=O)O1
inactive: Potency [1] | Potency [2] | Potency [3] | Potency [4]

CCN(CC)CCCN(c1ccccc1)C1Cc2ccccc2C1
inactive: Potency [1] | Potency [2] | Potency [3] | Potency [4]

Cc1cccc(CN2CCN(C(c3ccccc3)c3ccc(Cl)cc3)CC2)c1 (stereo not given)
inactive: Potency [1] | Potency [2] | Potency [3] | Potency [4]

CCOC(=O)n1ccn(C)c1=S
inactive: Potency [1] | Potency [2] | Potency [3] | Potency [4]

C/C(=C(\CCOP(=O)(O)O)SC(=O)c1ccccc1)N(C=O)Cc1cnc(C)nc1N
inactive: activity change, negative = inhibition [1] 1.78% [at 5.82 µM] | activity change, negative = reduced viability [2] 7.22% [at 5.82 µM] | activity change, negative = lower viability [3] -0.415% [at 5.82 µM] | activity change, negative = inhibition [4] -1.19% [at 5.82 µM]

CN(C)CC[C@@H](c1ccc(Cl)cc1)c1ccccn1
inactive: Potency [1] | Potency [2] | Potency [3] | Potency [4]

NC(N)=NC(=O)c1nc(Cl)c(N)nc1N
inactive: Potency [1] | Potency [2] | Potency [3] | Potency [4]

O=S1(=O)c2cccc3cccc(c23)N1CCCN1CCN(c2ccc(F)cc2)CC1
inactive: Potency [1] | Potency [2] | Potency [3] | Potency [4]

CC(C)CCCC(C)N (stereo not given)
inactive: Potency [1] | Potency [2] | Potency [3] | Potency [4]

Cn1cnc2c1c(=O)[nH]c(=O)n2C
inactive: Potency [1] | Potency [2] | Potency [3] | Potency [4]

CC(C)=CCC/C(C)=C/CC/C(C)=C/C(=O)OCC(=O)[C@@]1(O)CC[C@H]2[C@@H]3CCC4=CC(=O)C=C[C@]4(C)[C@H]3[C@@H](O)C[C@@]21C
inactive: Potency [1] | Potency [2] | Potency [3] | Potency [4]

OCC(CO)N[C@H]1C[C@](O)(CO)[C@@H](O)[C@H](O)[C@H]1O
inactive: Potency [1] | Potency [2] | Potency [3] | Potency [4]

FC(F)(F)C(F)(F)C(F)(F)C(F)(F)C(F)(F)C(F)(F)C(F)(F)C(F)(F)Br
inactive: Potency [1] | Potency [2] | Potency [3] | Potency [4]

CCCCC/C=C\C/C=C\CCCCCCCC(=O)NC(C)c1ccccc1 (stereo not given)
inactive: Potency [1] | Potency [2] | Potency [3] | Potency [4]

CCOC(=O)OC(C)OC(=O)[C@@H]1N2C(=O)[C@@H](NC(=O)[C@H](N)c3ccccc3)[C@H]2SC1(C)C (stereo not given in full)
inactive: Potency [1] | Potency [2] | Potency [3] | Potency [4]

C#Cc1ccc(-c2ccccc2F)cc1
inactive: Potency [1] | Potency [2] | Potency [3] | Potency [4]

CCCCCCCCOc1ccccc1C(=O)Nc1ccc(C(=O)OCC[N+](C)(CC)CC)cc1
inactive: Potency [1] | Potency [2] | Potency [3] | Potency [4]

NCC1CCC(C(=O)Oc2ccc(CCC(=O)O)cc2)CC1 (stereo not given)
inactive: Potency [1] | Potency [2] | Potency [3] | Potency [4]

Nc1cc(C(F)(F)F)ccc1S
inactive: Potency [1] | Potency [2] | Potency [3] | Potency [4]

C[C@]12CCC(=O)C=C1CC[C@@H]1[C@@H]2C(=O)C[C@@]2(C)[C@H]1CC[C@]2(O)C(=O)CO
inactive: Potency [1] | Potency [2] | Potency [3] | Potency [4]

Cc1ccc(CCn2c3c(c4cc(Cl)ccc42)CN(C)CC3)cn1
inactive: Potency [1] | Potency [2] | Potency [3] | Potency [4]

CC(=O)O[C@H]1CC[C@@]2(C)C(=CC[C@@H]3[C@@H]2CC[C@]2(C)C(C(C)=O)=CC[C@@H]32)C1
inactive: Potency [1] | Potency [2] | Potency [3] | Potency [4]

CC(=O)Oc1ccc2c(c1)CC[C@@H]1[C@@H]2CC[C@]2(C)[C@@H](O)CC[C@@H]12
inactive: Potency [1] | Potency [2] | Potency [3] | Potency [4]

CCOC(=O)C(=O)c1csc(NC=O)n1
inactive: Potency [1] | Potency [2] | Potency [3] | Potency [4]

O=C(O)C(=O)Nc1cccc(-c2nn[nH]n2)c1
inactive: Potency [1] | Potency [2] | Potency [3] | Potency [4]

C/C(=C(/OCCOc1ccc(Cl)cc1)c1ccc(Cl)cc1Cl)n1ccnc1
inactive: Potency [1] | Potency [2] | Potency [3] | Potency [4]

O=C(CCCN1CCC(O)(c2ccc(Br)cc2)CC1)c1ccc(F)cc1
inactive: Potency [1] | Potency [2] | Potency [3] | Potency [4]

CN(C)CCCO[C@@H]1[C@H]2OC(C)(C)O[C@H]2O[C@@H]1C(O)CO (stereo not given in full)
inactive: Potency [1] | Potency [2] | Potency [3] | Potency [4]

Nc1c(NC/C=C\COc2cc(CN3CCCCC3)ccn2)c(=O)c1=O
inactive: Potency [1] | Potency [2] | Potency [3] | Potency [4]

O=C(NC1CCN(CCc2c[nH]c3ccccc23)CC1)c1ccccc1
inactive: Potency [1] | Potency [2] | Potency [3] | Potency [4]

N[C@@H](CSSC[C@H](N)C(=O)O)C(=O)O
inactive: activity change, negative = inhibition [1] -0.506% [at 0.757 µM] | activity change, negative = reduced viability [2] 9.51% [at 0.757 µM] | activity change, negative = lower viability [3] 6.72% [at 0.757 µM] | activity change, negative = inhibition [4] 13.5% [at 0.757 µM]

CNC(=O)c1c(I)c(NC(=O)CCCCC(=O)Nc2c(I)c(C(=O)O)c(I)c(C(=O)NC)c2I)c(I)c(C(=O)O)c1I
inactive: Potency [1] | Potency [2] | Potency [3] | Potency [4]
